Among all 420,000 compounds or so, about 64,000 (15%) were called active. Another 27% or so got no clear call; they are omitted. Only a sample is shown. Values without a mark were called inactive. Calls follow the shape of the dose curve; as a rule, active = well fitted inhibition curve with a large enough effect; inconclusive = small, poorly fitted or top-dose-only effect; inactive = flat fitted curve, though single readings scatter.
% is scaled to controls: 0 for no effect and ±100 for the full control effect; potency is read from the fitted curve at half-maximal effect.

A short description of this assay: qHTS for Inhibitors of human tyrosyl-DNA phosphodiesterase 1 (TDP1): qHTS in cells in absence of CPT. Also: nearly all actives have a fitted effect of over 55% in size. Conditions: DT40 Tdp1-/- hTDP1 cells, no CPT, ATP luminescence, 48 h; activity change, negative = growth inhibition: at 46.2 µM (top of the series). From the text:
Human tyrosyl-DNA phosphodiesterase 1 (TDP1) is a novel repair gene, and we propose to use it as a new target for anticancer drug development. TDP1 is not an essential protein, but under treatment with topoisomerase I poison (camptothecin: CPT), TDP1 works as a critical factor for cell survival. To directly identify novel TDP1 inhibitors active in a cellular environment, we have knocked-out the Tdp1 gene in chicken DT40 cells (Tdp1-/-) and generated a complemented counterpart cells that contains a stable transfection of the human TDP1 gene (Tdp1-/-;hTDP1 cells). For the primary screen, Tdp1-/-;hTDP1 cells will be exposed to small molecules in the presence or absence of CPT, and their growth kinetics will be evaluated after 48 hours by measuring ATP activity. […] The hit compounds will then be evaluated in the presence or absence of CPT using Tdp1-/- cells. […] In tertiary assays, biochemical gel-based assays will be used to assess whether the hit compounds specifically target TDP1.
To this end, we have screened this cell line against the MLSMR in two primary screens. In one screen we add CPT and in the other we screen in the absence of CPT; this AID represents the screen where CPT was absent.
NIH Chemical Genomics Center [NCGC]
NIH Molecular Libraries Probe Centers Network [MLPCN]
Assay Submitter (PI): Yves Pommier, NCI
DT40-hTDP1 cells without 20 nM Camptothecin (add 20 microL of DMSO in 1 L of cell culture medium) were dispensed at 400 cells/5microL/well in tissue culture treated 1536-well white wall/solid bottom assay plates (Greiner Bio-One North America, NC, U.S.A.) using a Multidrop Combi 8 channel dispenser (Thermo Fisher, Waltham, MA, USA). 23 nL compounds and controls were transferred using the pin tool (Kalypsys, San Diego, CA, USA) to the assay plates. The assay plates were then incubated at 37 masculineC for a minimum 48 hr. Three microL of Cell Titer Glo solution was added to the plates and incubated at RT in dark for 30 min. Luminescence was read using ViewLux (Perkin Elmer) with 1 sec exposure slow speed, high gain and 2x binning.
For orientation: Quantitative high-throughput screening tests each substance at several concentrations.
For the molecule `Cc1cccc(NC(=O)CSc2nc(-c3ccco3)cc(C(F)(F)F)n2)c1C`, the Potency is 9.2 µM (active).
Still for that read-out and setting: the same measure for `COc1ccc(/C=C2/C(=O)OCc3cc(OC)c(OC)cc32)c(OC)c1`: 29.1 µM (active).
`CC(=O)c1ccc(-n2nnnc2SCC(=O)N2CCN(C(=O)c3ccco3)CC2)cc1`: the “activity change, negative = growth inhibition” value was -25.4%.
Consider `Cc1ccc(S(=O)(=O)NN=C2CC(C)(C)CC(=O)C2(C)C)cc1`, for which the “activity change, negative = growth inhibition” value is -14.2%.
In the case of `COc1cc2c(=O)n(C)c3ccccc3c2cc1OC`, the Potency was 11.6 µM (active).
For the molecule `Cc1cccc(C(C)C)c1NC(=O)COC(=O)C1CC(=O)N(Cc2ccccc2)C1` (stereo not drawn), the “activity change, negative = growth inhibition” value is -25.4%.
With `COc1ccc(C)cc1N(CC(=O)N1CCCC1)S(=O)(=O)c1ccccc1`, the “activity change, negative = growth inhibition” value is 2.67%.
For `Cc1cccc(N2CCN(C(c3ccccc3)c3nnnn3CC3CCCO3)CC2)c1C` (stereo not drawn), the Potency was 11.6 µM (active).
With `C=C(Br)Cn1c(CCCC)nc2ccccc21`, the Potency was 11.6 µM (active).
Regarding `COc1cc(C(=O)NC2CCN(Cc3ccccc3)CC2)cc(Cl)c1OC(C)C`, the Potency is 20.6 µM (active).
`COC(=O)c1ccc(CNC(=O)Cn2cc(C)c(=O)[nH]c2=O)cc1`: the “activity change, negative = growth inhibition” value was -0.822%.
With `CCN1CCN(CCNC(=O)c2ccc3c(c2)NC(=O)/C(=C\c2cccc(Cl)c2)S3)CC1`, the Potency is 16.4 µM (active).
On to `COc1ccc(CN2CCOC2=O)cc1OC`, for which the “activity change, negative = growth inhibition” value is -1.9%.
With `O=C(Nc1ccc(-c2cscn2)cc1)C1CCCN(Cc2ccc(CO)o2)C1` (stereo not drawn), the “activity change, negative = growth inhibition” value is -0.798%.
Same read-out and setting: the same measure for `CCc1ccccc1NC(=O)CSc1nnc([C@@H](NC(=O)OC(C)(C)C)C(C)CC)o1` (stereo partly drawn): -10%.
As for `CC1(C(=O)NS(=O)(=O)c2ccccc2Cl)CCN1C(=O)c1cccc(F)c1` (stereo not drawn), the “activity change, negative = growth inhibition” value was -10.8%.
Consider `O=C(Nc1ccc(S(=O)(=O)Nc2nccs2)cc1)c1cc(-c2ccncc2)nc2ccccc12`, for which the “activity change, negative = growth inhibition” value was 28.4%.
For the molecule `O=C(COC(=O)c1cccc(Cl)c1)Nc1ccc2[nH]c(=O)[nH]c2c1`, the “activity change, negative = growth inhibition” value is -12.1%.
As for `CC1(C)CC(=O)NC=C(c2ccccc2)C1`, the “activity change, negative = growth inhibition” value was -2.86%.
With `COc1ccc(Cc2nc3ccc(C(=O)N4CCC(N(C)C)C4)cc3o2)cc1` (stereo not drawn), the “activity change, negative = growth inhibition” value is 9.41%.
For `Cc1ccc(NC(=S)N(Cc2ccco2)C(C)c2cccs2)cc1` (stereo not drawn), the “activity change, negative = growth inhibition” value was 12.8%.
As for `O=C(O)[C@@H]1CCCN1c1ncnc2sc3c(c12)CCC3`, the “activity change, negative = growth inhibition” value is -3.66%.
As to `Cc1ccc(-c2cn3c(n2)sc2cc(C(=O)NCCCc4ccccc4)ccc23)cc1`, the Potency was 8.2 µM (active).
Take `O=C(CCC(=O)c1cccs1)NCc1ccccc1`: the “activity change, negative = growth inhibition” value is -14.2%.
Consider `Cc1cc2oc3ccc(NCCC4CCCN4C)cc3c(=O)c2cc1C` (stereo not drawn), for which the Potency was 16.4 µM (active).
With `CCc1ccc(C(=O)NN=C2CCCCCC2)s1`, the “activity change, negative = growth inhibition” value was 5.13%.
As to `CCOC(=O)N1CCN(C(=O)c2ccccc2N(Cc2ccccc2)S(=O)(=O)c2ccc(OC)cc2)CC1`, the Potency was 3.26 µM (active).
`COc1ccc(CN2CCN(Cc3ccc(OC)c(OC)c3OC)CC2)cc1`: the “activity change, negative = growth inhibition” value was -19.3%.
For the molecule `COC(=O)C1=C(C(=O)OC)[C@@H]2N(Cc3ccccc3)c3ccccc3[C@@]23C[C@@H](C(=O)OC)N(S(=O)(=O)c2ccc(C(F)(F)F)cc2)C3=N1`, the “activity change, negative = growth inhibition” value was -22.1%.
Consider `C[C@H]1[C@H]2c3nc4ccccc4n3C[C@H]1ON2C1CCCCC1`, for which the “activity change, negative = growth inhibition” value is -13.5%.
For `CS(=O)(=O)NC(=O)CCC/C=C\C[C@H]1C(=O)C[C@@H](O)[C@@H]1/C=C/[C@H](O)COc1ccccc1`, the “activity change, negative = growth inhibition” value is -1.9%.
Take `Cn1c(=O)c2c(nc(SCC(=O)Nc3ccc(F)cc3)n2Cc2ccccc2)n(C)c1=O`: the Potency was 4.61 µM (active).
For `CCC(O)C1CCN(Cc2cn(-c3ccc(OC)cc3)nc2-c2cccc(F)c2)CC1` (stereo not drawn), the Potency is 20.6 µM (active).
Turning to `CCN(CC)CCN1C(=O)C2C(C(=O)Nc3ccc(Br)cc3)C3C=CC2(O3)C1C(=O)NC1CCCCC1` (stereo not drawn), the “activity change, negative = growth inhibition” value is 4.87%.
The same measure, in the same setting: the same measure for `CCCC(C(=O)NC1CCCC1)N(C(=O)Cn1nnc(-c2ccc(C)o2)n1)c1cccc(O)c1` (stereo not drawn): -11.8%; for `CCCN(CC(=O)Nc1ccccc1C)C(=O)c1ccc(OCC(=O)N2CCOCC2)c(OCC)c1`: -3.18%.
`CCC(=O)Nc1ccc2nc(C)n(Cc3ccccc3Cl)c(=O)c2c1`: the “activity change, negative = growth inhibition” value was -24.9%.
For the molecule `CC1(C)C2CCC13CS(=O)(=O)NC3C2` (stereo not drawn), the “activity change, negative = growth inhibition” value is -2.28%.
Same read-out and setting: as for `Cc1nc2nc[nH]n2c(=O)c1NC(=O)c1cccc(OCC(C)C)c1`, the figure is -10.7%; as for `COc1ccc(Cn2c(=O)oc3ccccc32)cc1`, -21.5%; as for `CCOc1ncccc1C(=O)OCc1cn2cc(Cl)ccc2n1`, -11.7%.
Regarding `CCN(C(=O)COC(=O)C1CCN(S(=O)(=O)c2ccc(C)c(C)c2)CC1)C1CCS(=O)(=O)C1` (stereo not drawn), the “activity change, negative = growth inhibition” value is -4.69%.
Regarding `COc1cccc(-n2cc(C(=O)O)c3ccccc3c2=O)c1`, the “activity change, negative = growth inhibition” value is -8.51%.
Take `CC1(C(=O)O)CCCN(C(=O)/C=C/c2ccccc2)C1` (stereo not drawn): the “activity change, negative = growth inhibition” value was 4.02%.
`COc1cc2c(cc1OC)C(c1ccncc1)CC(=O)N2` (stereo not drawn): the “activity change, negative = growth inhibition” value was 18.7%.
For `COc1ccc(CCN2CNc3c(c(=O)n(C)c(=O)n3C)C2)cc1OC`, the “activity change, negative = growth inhibition” value is -22.6%.
Regarding `CCCN(CC(=O)Nc1ccccc1C)C(=O)c1cc(=O)[nH]c2ccccc12`, the “activity change, negative = growth inhibition” value was -16.5%.
Same read-out and setting: the same measure for `CCCCN(C(=O)c1cccc(N2C(=O)c3ccccc3C2=O)c1)c1c(N)n(CCCC)c(=O)[nH]c1=O`: 17.5%; for `O=C(Nc1ccccc1Cl)N1CCC(CN2CCCCC2)CC1`: -15.7%; for `COC(=O)N1CN(C(=O)OC)CN(C(=O)OC)C1`: -2.09%.
On to `CC1C=CCC2C(=O)N(c3cccc(C(=O)N4CCCCCC4)c3)C(=O)C12` (stereo not drawn), for which the “activity change, negative = growth inhibition” value was -13%.
In the case of `O=S(=O)(NCC1CCCO1)c1ccc2ccccc2c1` (stereo not drawn), the “activity change, negative = growth inhibition” value was -14.2%.
Regarding `O=S(=O)(NCC(c1ccco1)N1CCOCC1)c1cc(F)ccc1F` (stereo not drawn), the “activity change, negative = growth inhibition” value is -9.31%.
Regarding `NCCCC[C@@H]1NC(=O)[C@H](CCC(=O)O)NC(=O)c2cc([N+](=O)[O-])cc(I)c2NCC[C@@H](C(N)=O)NC1=O`, the “activity change, negative = growth inhibition” value is -1.72%.
On the same count and under the same terms, as for `CC(=O)OCc1cc(=O)n(C)c(=O)n1C`, the figure is -3.09%.
Same read-out and setting: as for `CCOC(=O)C1=C(C)NC(SC)=NC1c1ccccc1` (stereo not drawn), the figure is -25.7%.
On to `Cc1ccc(C)c(N2CCN(S(=O)(=O)c3ccc4c(c3)C(C(C)C)C(=O)N4)CC2)c1` (stereo not drawn), for which the Potency was 18.4 µM (active).
As to `COc1cc2nc(N3CCCN(C)CC3)nc(NC3CC3)c2cc1OC`, the Potency is 10 µM (active).

The values are drawn from PubChem BioAssay AID686978 (National Center for Advancing Translational Sciences (NCATS), 2013).
